# Laboratory results from PubChem BioAssay AID624256 (NMMLSC, 2012).
# The campaign covered roughly 360,000 compounds. About 3,700 (1%) were called active. Not shown: some 2% with an inconclusive outcome.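 How the source made its calls: active means normalized GFP-positive differentiation at or above the plate's own cutoff, the solvent-only control mean plus 3 SD; inconclusive means no clear call, values can overlap the other calls; inactive means the rest.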 The list comes from a sample in which actives are over-represented; it also holds similar structures and randomly drawn compounds.
# Assay: HoxA9-arrested leukemia cell differentiation promoters – flow cytometry, MLPCN library, primary screen (AID 624256);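 on GFP+ MAC1+ double positive: cells exposed to compound for four days before flow analysis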;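 on normalized GFP-positive differentiation: cells exposed to compound for four days before flow analysis; 0% = DMSO wells and 100% = fulvestrant positive control at 5 µM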
# Details: ER-HoxA9 myeloid progenitors, lysozyme-GFP differentiation, at 10 µM; GFP+ MAC1+ double positive: measured here: differentiation confirmed by MAC1 staining, stronger effect = higher value; normalized GFP-positive differentiation: stronger effect = higher value
Structure (SMILES),GFP+ MAC1+ double positive,outcome,normalized GFP-positive differentiation
CCCCn1c(N)c(N(CCOC)C(=O)c2cccc(S(=O)(=O)N3CCCCC3)c2)c(=O)[nH]c1=O,0.5%,inactive,
Cc1scc(C(=O)NNC(=S)NCc2ccccc2)c1C,0.2%,inactive,
CCOC(=O)C1=CCC2C(=O)N(Cc3ccccc3)C(=O)C12 (configuration not stated),1.7%,inactive,
CCc1c(C)sc(NC(=O)c2cccs2)c1C(N)=O,7.9%,,14.1% (active)
Cc1ccc(C(=O)Nc2c(-c3ccccc3)[nH][nH]c2=O)cc1,0.3%,inactive,
O=C1OCCOC2CCCc3oc(-c4ccccc4)c1c32 (configuration not stated),0.1%,inactive,
COc1ccc(S(=O)(=O)NC(=O)C2(C)CCN2C(=O)COc2ccc(Cl)cc2)cc1 (configuration not stated),0.8%,inactive,
CC(=O)Nc1cncc(-c2ccccc2CO)n1,0.4%,inactive,
CC(C)c1cc(Cn2c3ccccc3c(=O)n2C(C)Cn2cc(C3CC3)nn2)on1 (configuration not stated),2.6%,inactive,
CC1(C(=O)NS(=O)(=O)c2cccc(F)c2)CCN1C(=O)Cc1ccc(Cl)cc1Cl (configuration not stated),0.9%,inactive,
COc1cc(N=Cc2c(O)c3ccccc3oc2=O)c(OC)cc1Cl,12%,,239% (active)
Cc1ccc2c(Cl)c(C(=O)NCCCn3ccnc3)sc2c1,0.5%,inactive,
CC(C)C1Cc2[nH][nH]c(=O)c2C(c2ccc(Cl)cc2)O1 (configuration not stated),1.1%,inactive,
COc1ccc(N(CCC#N)S(=O)(=O)c2ccc(Cl)cc2)cc1,6.2%,,17% (active)
CCCCc1nc2ccc(F)cc2cc1C,0.5%,inactive,
CC1=C(C(N)=O)C(c2ccc(F)cc2)n2nc(CCCO)nc2N1 (configuration not stated),1%,inactive,
COC(=O)c1c(C)[nH]c(C(=O)/C=C/c2ccc(Cl)cc2)c1C,0.4%,inactive,
Cc1ccc(S(=O)(=O)NCCSC(C)(C)C)cc1,5.2%,,17.8% (active)
CCCc1nc(NCc2ccc3c(c2)OCO3)c2nnn(Cc3ccccc3Cl)c2n1,0.8%,inactive,

Structure (SMILES),GFP+ MAC1+ double positive,outcome,normalized GFP-positive differentiation
Cc1ccc(S(=O)(=O)N2[C@@H](Cc3ccccc3)CO[C@H]2CC(=O)OCc2ccccc2)cc1,5.9%,inactive,
C=CCOc1ccc(/C=C/C(=O)OCC(=O)NC(C)c2ccc(F)cc2)cc1 (configuration not stated),0.7%,inactive,
CSCCC(NS(=O)(=O)c1ccccc1F)C(=O)N1CC=C(c2ccccc2)CC1 (configuration not stated),1.3%,,63.9% (active)
CCc1ccc(CN(C)C(=O)CCc2nnc(-c3ccc(-c4ccccc4)cc3)o2)nc1,0.1%,inactive,
O=c1c2ccccc2oc2nc3n(c(=O)c12)CCCS3,7.5%,inactive,
CN(C)C1CN(Cc2cn(Cc3ccccc3)nn2)S(=O)(=O)C1 (configuration not stated),1.6%,inactive,
CCCN1C2=C(C(=O)CCC2)C(c2ccc(O)c(Br)c2)C2=C1CCCC2=O,3.4%,,78.6% (active)
OCCC#Cc1ccc(N2C(c3ccsc3)=Cc3ccc(F)cc3C2c2c[nH]c3ccccc23)cc1 (configuration not stated),2%,,16.8% (active)
N#Cc1ccc(-c2nc3c(Cl)cc(C(F)(F)F)cn3c2Cc2ccccc2C(F)(F)F)cc1,1.3%,inactive,
CC(C)c1nc2ccc(C(=O)O)cc2[nH]1,15%,,15.9% (active)
O=S1(=O)C[C@@H](N2CCN(CCO)CC2)[C@H](COCc2ccccc2)N1,0.9%,inactive,
O=c1nc(NO)ccn1C1CCCO1 (configuration not stated),1.8%,inactive,
Cc1ccc(CNC(=O)CN2CCN(Cc3ccc(Cl)cc3)C2=O)cc1,1%,inactive,
CCC(C(=O)NC(C)(C)C)n1c(-c2ccccc2)nc2ccccc21 (configuration not stated),2%,inactive,
CN1C[C@@H](CO)O[C@@H](n2cnc3c(N4CCN(CCO)CC4)ncnc32)C1,1.5%,inactive,
Cc1ccc(Cn2cc(CN3CC(N4CCN(C)CC4)CS3(=O)=O)nn2)cc1 (configuration not stated),1%,inactive,
O=C1c2ccccc2-c2ncnc3c(N4CCOCC4)cc(N4CCOCC4)c1c23,4.8%,,41.7% (active)
O=C1NC(O)CCN1C1CC(O)C(CO)O1 (configuration not stated),1.3%,inactive,
O=S1(=O)CCN2C(=N1)SC1=C2CCN(Cc2ccccc2)C1,0.5%,inactive,

Structure (SMILES),GFP+ MAC1+ double positive,outcome,normalized GFP-positive differentiation
Cc1ccc(Oc2nc3ccccc3n3c(C)nnc23)cc1,5.3%,inactive,
O=C(Nc1cccc(Cc2ccccc2)c1)Nc1ccc2nc([C@@H]3O[C@H](CO)[C@@H](O)[C@H](O)[C@H]3O)[nH]c2c1,2.9%,inactive,
Cc1ccc(Cc2c(-c3ccco3)nc3ccc(Cl)cn23)cc1,0.7%,inactive,
O=C1CCCCN1CCCC(=O)N1CCCC(Nc2ccc(F)cc2)C1 (configuration not stated),45%,,233% (active)
C=CCNc1nc(N)c([N+](=O)[O-])c(NC2CCCCC2)n1,1%,inactive,
Nc1nc2cc(Cl)ccc2n1N,1.5%,inactive,
CC(C)Oc1ccc(Cc2n[nH]c(=S)n2Cc2ccccc2)cc1Cl,0.3%,inactive,
COc1cc(OC)cc(-c2nc3ccccc3c(=O)n2NC(=O)c2cccnc2Cl)c1,0.9%,inactive,
Nc1ccc(C(=O)N2CCN(S(=O)(=O)c3ccc(Cl)cc3)CC2)cc1[N+](=O)[O-],0.1%,inactive,
Nc1[nH]c(C(=O)c2ccccc2)c(-c2ccncc2)c1C(=O)NCc1cccc2ccccc12,1.6%,inactive,
COc1ccc(N(Cc2cc3ccc(C)cc3[nH]c2=O)S(=O)(=O)c2ccccc2)cc1,9.4%,,37.5% (active)
NCCCNC(=S)NCCCN(Cc1ccc(Cl)cc1)c1ccc(Br)cn1,0.9%,inactive,
O[C@H]1CN(Cc2cccs2)[C@@H](c2ccc(Cl)cc2)C[C@@H]1n1cc(C2CC2)nn1,1.3%,,3.49% (inactive)
CCOC(=O)C(C(=O)c1ccccc1)C(c1ccccc1)c1nccc2ccccc12 (configuration not stated),0.2%,inactive,
S=C(NCCCc1cnc[nH]1)NCCCN(Cc1ccc(Cl)c(Cl)c1)c1ccc(Br)cn1,1.1%,inactive,
CCC(CC)C(C(=O)NC1CCCC1)N1CCN(c2cc(C)nc3ccccc23)CC1 (configuration not stated),1.2%,inactive,
Cc1ccc(Nc2nc(N)nc(CSc3nnc(C)s3)n2)cc1,0.4%,inactive,
CSCCC(NS(=O)(=O)/C=C/c1ccccc1)C(=O)N1CCC(C)CC1 (configuration not stated),1%,inactive,
